Shown are actives, neighbours in structure and some others; about 10% of the full set was active somewhere.
JMJD2A Tudor – JMJD2A Tudor domain (human) inhibition | AlphaScreen JMJD2A-Tudor / H3K4me3 peptide binding | O75164 | AID 504339 | Potency, µM (titrated, usually from 114 µM), for the others: at the highest dose activity change, negative = inhibition, actives largely listed as inhibitors | hit rate 4.4% among 390,000; also: potency is read from the fitted curve at half-maximal effect; % is scaled to controls: 0 for no effect and ±100 for the full control effect; nearly all actives have a fitted effect of over 50% in size
Six1-Eya2 blk – blocks human Six1 binding to Eya2; AlphaScreen GST-Six1/His-Eya2 binding, biochemical; stronger effect = lower value; activity change, % (no concentration beside the values); hit rate 0.56% among 360,000; Q15475+O00167; in the data active = activity change below about -65%; inconclusive = mostly about -30% to -63%; also: % is scaled to controls: 0 for no effect and ±100 for the full control effect
Target sequence (O00167 whole entry, looked up): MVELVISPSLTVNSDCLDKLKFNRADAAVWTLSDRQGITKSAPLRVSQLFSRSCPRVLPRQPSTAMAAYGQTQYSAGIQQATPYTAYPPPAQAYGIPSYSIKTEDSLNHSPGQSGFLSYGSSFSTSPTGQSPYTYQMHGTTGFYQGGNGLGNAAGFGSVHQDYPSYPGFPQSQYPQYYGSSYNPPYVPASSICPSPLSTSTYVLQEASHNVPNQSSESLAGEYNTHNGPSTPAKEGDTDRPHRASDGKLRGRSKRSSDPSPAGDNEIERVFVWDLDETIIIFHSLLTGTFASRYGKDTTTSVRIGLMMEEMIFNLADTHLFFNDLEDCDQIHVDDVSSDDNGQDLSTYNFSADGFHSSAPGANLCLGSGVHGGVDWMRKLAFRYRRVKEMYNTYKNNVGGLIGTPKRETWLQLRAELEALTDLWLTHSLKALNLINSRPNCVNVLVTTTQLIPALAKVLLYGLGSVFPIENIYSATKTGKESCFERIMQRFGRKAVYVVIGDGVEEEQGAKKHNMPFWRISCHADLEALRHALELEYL
Target sequence (Q15475 whole entry, looked up): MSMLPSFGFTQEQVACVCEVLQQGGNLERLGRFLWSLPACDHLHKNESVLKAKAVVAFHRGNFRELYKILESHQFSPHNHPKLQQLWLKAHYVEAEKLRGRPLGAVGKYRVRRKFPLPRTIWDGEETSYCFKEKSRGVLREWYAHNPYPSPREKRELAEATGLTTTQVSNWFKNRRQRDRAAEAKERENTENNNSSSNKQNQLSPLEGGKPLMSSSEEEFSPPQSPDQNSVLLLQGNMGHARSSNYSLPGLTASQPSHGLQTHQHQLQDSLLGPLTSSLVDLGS
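AlphaScreen luminescence read after one hour at 37 °C in darkness. Pin-transferred compounds met GST-Six1 and His-Eya2 protein (5X stock 250 nM/500 nM) plus glutathione donor and Ni-chelate acceptor beads (5X, 50 ug/mL).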
CtBP-E1A inh – blocks the CtBP interaction with E1A; AlphaScreen GST-E1A/His-CtBP binding, 1536-well; stronger effect = lower value; hit rate 0.49% among 340,000; activity change, % (no concentration beside the values); in the data active = activity change below about -65%; inconclusive = mostly about -30% to -63%; also: % is scaled to controls: 0 for no effect and ±100 for the full control effect
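Steps: dispense buffer (Tris pH 8.0, NaCl 300 mM, TCEP 1 mM, BSA, Tween 20); add 5X protein mix (GST-E1A, His-CtBP, 125 nM each); pin 23 nL compound; 2 h at 37 °C, dark; add 5X beads (50 ug/mL); 1 h; read.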
HP1b binding inh – blocks HP1-beta chromodomain binding to methylated histone tails. Potency, µM (top dose mostly 114 µM), without a hit: top-dose activity change, negative = inhibition, actives largely listed as inhibitors. hit rate 0.56% among 390,000. AlphaScreen HP1-beta / biotin-H3K9me3 peptide binding. AID 540317. P83916; also: potency is read from the fitted curve at half-maximal effect; nearly all actives have a fitted effect of over 70% in size
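AlphaScreen: HP1-beta (50 nM) preformed 30 min with biotin-H3(1-18)K9me3 peptide (50 nM) in PBS pH 7.4, 0.01% Tween-20. Compound added for 30 min at RT, then streptavidin donor/nickel chelate acceptor beads (10 ug/mL) for 30 min.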
BAZ2B block – BAZ2B (human) inhibition; hit rate 4.4% among 360,000; Potency, µM (series often up to 114 µM), without a hit: at the highest dose activity change, negative = inhibition, hits mostly inhibitors; AlphaScreen BAZ2B-H3K14Ac peptide displacement; also: potency is read from the fitted curve at half-maximal effect; % is scaled to controls: 0 for no effect and ±100 for the full control effect; nearly all actives have a fitted effect of over 60% in size
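Inhibition is scored as reduced AlphaScreen emission. The BAZ2B/b-H3(5-23)K14Ac complex (50 nM each) in PBS pH 7.4, 0.01% Tween-20 meets compound (up to 110 uM) for 30 min at RT before bead addition.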
G9a block – G9a (human) methyltransferase inhibition | Potency, µM (titrated, usually from 102 µM), without a hit: at the top dose activity, negative = inhibition, actives largely listed as inhibitors | AID 504332 | hit rate 8.8% among 350,000 | G9a H3K9 monomethylation, AlphaScreen, 2 h | Q96KQ7; also: potency is read from the fitted curve at half-maximal effect; % is scaled to controls: 0 for no effect and ±100 for the full control effect; nearly all actives have a fitted effect of over 75% in size
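Enzyme 20 nM + cpd, 15 min RT; add b-H3K9 pep 500 nM / SAM 20 uM; 2 h RT; anti-H3K9me1 Ab 0.5 ug/mL + SA donor / anti-rabbit acceptor beads 20 ug/mL each, 10 min; AlphaScreen read.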
* = called active by the depositor; ? = inconclusive; . = no result given; [ ] = another dose, or the depositor's remark. Unless noted, calls follow the shape of the dose curve; as a rule, active = well fitted inhibition curve with a large enough effect; inconclusive = small, poorly fitted or top-dose-only effect; inactive = no such curve, though single readings can be large or run the other way.

SMILES	JMJD2A Tudor	Six1-Eya2 blk	CtBP-E1A inh	HP1b binding inh	BAZ2B block	G9a block
CCCCCCCN1N=C(C)C(C(=O)c2ccccc2)C1=O (stereo not given)	50.1µM*	-11.7	9.9	5.4%	?	?
CC(O)c1n(C)c(Cl)c[n+]1C (stereo not given)	?	4.5	10.5	9.0%	1.1%	11.2µM*
Cc1cc(C)c(S(=O)(=O)Nc2cc(SCC(=O)O)c(O)c3ccccc23)cc1C	22.4µM*	-16.8	-20.1	-94.6%	39.8µM*	2.24µM*
CC(=O)c1c(C)[nH]c(C(=O)Nc2ccccn2)c1C	-18.6%	-7.8	-9.1	27.0%	-34.5%	4.9%
Cn1c2c(c(=O)n(C)c1=O)C(c1ccccc1[N+](=O)[O-])CC(=O)N2 (stereo not given)	-1.7%	.	.	21.5%	0.2%	-20.3%[59 µM]
CC1(C)Cc2c(cnn2-c2ccc(F)cc2)C(NC(=O)c2ccco2)C1 (stereo not given)	-6.9%	-1.8	4.7	39.8%	-9.7%	10.6%
O=C(Nc1nc2nc(-c3ccccc3)cc(=O)n2[nH]1)c1ccc(Cl)cc1	?	.	.	25.8%	79.4µM*	?
Cc1cccc(C(=O)N2CCC(=O)N(C(COCc3cccc(Cl)c3)Cc3ccccc3)CC2)c1 (stereo not given)	-17.1%	-5.3	-3.4	57.4%	-7.8%	79.4µM*
COc1cccc(CN2C(=O)CN(C3CCCCC3)C(=O)C2c2ccc(OC)c(OC)c2)c1 (stereo not given)	-14.1%	.	.	9.0%	-3.2%	3.8%[59 µM]
CCOc1cc2[nH]c(=S)n(CCN3CCCCC3CC)c(=O)c2cc1OCC (stereo not given)	-33.1%	1.0	-17.5	14.6%	1.7%	56.2µM*
Cc1ccc2c(=O)c(C(=O)c3cccc(Cl)c3)cn(CC(=O)NC3CCCCC3)c2n1	-12.3%	.	.	77.9%	-0.2%	3.5%[59 µM]
O=C(Nc1ccc(Br)cc1)C1CCCN(S(=O)(=O)c2ccc(Br)s2)C1 (stereo not given)	3.1%	.	.	23.2%	-1.2%	-33.1%[59 µM]
O=C(NCC(c1ccco1)S(=O)(=O)c1ccc(Cl)cc1)c1ccccc1F (stereo not given)	-4.5%	.	.	24.5%[57 µM]	1.5%	13.3%[59 µM]
CC(C)(C)c1ccc2c(c1)N(CC(=O)O)C(=O)CO2	-7.7%	1.7	1.0	35.7%	-33.8%	-28.7%
CCOC(=O)c1ccc(NC(=O)c2csnn2)cc1	-15.9%	.	.	22.7%	-36.1%	-46.8%[59 µM]
Cc1ccc(Nc2nnc(-c3ccc(C)c(S(=O)(=O)N4CCOCC4)c3)c3ccccc23)cc1	-22.2%	.	.	13.5%	2.1%	-29.7%[59 µM]
Brc1ccc(N=NNc2ccccc2)cc1	-26.0%	-17.5	-8.2	34.4%	39.8µM*	.
COc1ccc(-n2nnnc2Sc2ccc(S(=O)(=O)N3CCOCC3)cn2)cc1	22.4µM*	-3.3	-1.8	?	-2.1%	1.78µM*
N#Cc1c(NC(=S)NC(=O)Cc2cccs2)sc2c1CCCCC2	?	-19.0	-28.6	-40.2%	50.1µM*	-9.0%[59 µM]
Cc1ccc(S(=O)(=O)N(CCC(=O)N2CCOCC2)c2ccccc2)cc1	-7.6%	3.5	5.4	14.8%	-5.2%	14.1µM*
CCC1NC(C(=O)O)Cc2c1[nH]c1ccccc21 (stereo not given)	-13.6%	-10.6	2.1	-13.9%	-11.9%	-4.0%[12.7 µM]
CC(=O)O[C@H]1Cc2ccccc2N(C(N)=O)c2ccccc21	.	.	.	.	.	2.4%[59 µM]
CCCCc1nn2c(=O)cc(COC(=O)c3ccc4c(c3)OCO4)nc2s1	-22.3%	.	.	-26.8%	-1.2%	3.6%[59 µM]
CC1(C)Cc2ccccc2C(CSc2ccccc2C(=O)O)=N1	56.2µM*	-28.5	-12.9	-38.9%	50.1µM*	.
COc1ccc(N2CCN(C(=O)CN3CCSc4ccccc43)CC2)cc1	?	.	.	4.1%[57 µM]	?	?
SMILES	JMJD2A Tudor	Six1-Eya2 blk	CtBP-E1A inh	HP1b binding inh	BAZ2B block	G9a block
CCC(=O)N(Cc1ccco1)c1nc(-c2ccc(OC)cc2)cs1	-15.8%	5.9	0.6	22.2%	-3.7%	7.6%[59 µM]
COc1cccc(-c2cn3c(n2)sc2cc(C(=O)NCCc4ccccc4)ccc23)c1	-16.4%	.	.	45.7%	-3.2%	-8.4%[59 µM]
Cc1cccc(N2CCN(c3ncnc4c3nc3n4CCCCC3)CC2)c1C	-10.9%	.	.	14.7%	-14.5%	-27.4%[59 µM]
Cc1ccccc1OC(C)C(=O)Nc1ccc2c(c1)OCO2 (stereo not given)	-2.7%	-4.1	-27.9	17.3%	-20.0%	16.2%
O=C(O)c1cc2nccc(-c3ccco3)n2n1	89.1µM*	-29.9	-22.5	16.9%	?	50.1µM*
O=C(Nc1ccccc1)N1CCN(C(=O)c2nsc3ccccc23)CC1	-12.7%	.	.	19.3%[57 µM]	1.4%	-3.7%[59 µM]
NC(=O)c1c(NC(=O)c2cc(-c3ccc(F)cc3)on2)sc2c1CCCC2	-31.1%	.	.	-23.2%	-12.9%	1.78µM*
COc1cc(CNn2c(C)n[nH]c2=S)cc(Cl)c1OCc1ccc(F)cc1	-21.5%	-6.9	7.0	15.2%	?	?
COc1ccc(N2C(S)=C(C#N)C(=O)NC23CCCCC3)cc1	-13.9%	23.6	-13.9	29.6%	?	35.5µM*
Cc1cc(C)c(NC(=O)CSc2nc(C)cc(C)c2C#N)c(C)c1	-4.5%	.	.	39.3%	-15.6%	5.7%[59 µM]
O=C(Nc1cccc(NC(=O)c2cncc(Br)c2)c1)c1cncc(Br)c1	-9.1%	-0.4	2.2	44.3%	-3.8%	44.7µM*
O=C(N/N=C/c1ccc(N2CCOCC2)o1)c1cccc([N+](=O)[O-])c1	?	-9.9	2.5	-1.6%	-28.1%	10µM*
CCOC(=O)c1cc(-c2ccc(C)cc2)n(CC(=O)NC2CCCCCC2)c1C	-14.2%	.	.	14.9%	0.9%	-5.3%[59 µM]
COc1ccc2c(c1OC)C(=O)OC2c1ccc(O)cc1 (stereo not given)	-3.5%	.	.	29.4%	.	.
CC(C)Cn1c(N)c(C(=O)COC(=O)C2CCCCC2)c(=O)n(C)c1=O	25.1µM*	11.0	-0.6	-9.4%	1.3%	?
CC(=O)Nc1sc(N/N=C\c2ccccc2)nc1-c1cccs1	20µM*	-3.9	-0.2	50.1µM*	?	11.2µM*
Cc1ccc(S(=O)(=O)N2CC(O)C[C@H]2C(=O)OCC(=O)Nc2ccc(N3CCCCC3)cc2)cc1C (stereo not given in full)	44.7µM*	-22.0	-17.1	?	39.8µM*	6.31µM*
Cn1cc(S(=O)(=O)N2CCCCCC2)cc1C(=O)Nc1ccccc1F	-13.4%	.	.	23.1%[57 µM]	-10.7%	2.3%[59 µM]
COc1ccc(CC(=O)NCCS(=O)(=O)N2CCN(c3ccccc3)CC2)cc1	-10.7%	-4.5	3.7	-1.4%	-1.2%	44.7µM*
O=C(Nc1ccccc1C(F)(F)F)NC1(C(=O)N2CCOCC2)CCCCC1	8.91µM*	-22.2	-3.3	-38.1%[57 µM]	.	.
CCOc1ccc(NC(=O)CN2CCN(CC(=O)Nc3cc(OC)cc(OC)c3)CC2)cc1	-14.0%	0.0	1.7	25.4%	0.6%	?
COc1ccc(C(=O)N/C(=C\c2cccs2)C(=O)N2CCN(C)CC2)cc1OC	-0.7%	13.0	-0.2	3.3%	-8.5%	19.5%

Bioassay records (PubChem)
